Screens from PubChem.
Peg3 promoter: Peg3 promoter-driven luciferase inhibitors, primary screen, cell-based, HeLa, luciferase luminescence. HeLa PEG-Prom luciferase reporter, overnight. inhibition, % at 20 µM. 1.7% of 360,000 active;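 active = inhibition of at least 50% at 20 µM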
MITF TRPM1 inh: inhibitors of MITF-dependent TRPM1 promoter reporter, primary screen, cell-based, SK-MEL-5, single point, luciferase; SK-MEL-5 TRPM1 promoter luciferase, 24 h; inhibition, % at 12.5 µM; 0.83% of 330,000 active;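 active = mean inhibition across replicates of 60% or more, whatever share of single replicates reaches that level; inconclusive = some that reach 60%, reason not given; inactive = mean inhibition across replicates below 60%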
KKLEB tox: cytotoxicity in KKLEB CF airway cells, primary screen, cytotoxicity control for CF NF-kB inhibitor project, cell-based, uHTS, fluorescence assay plates; KKLEB CF airway cells viability, ATPlite luminescence, overnight; active compounds read low; cells stimulated with P. aeruginosa culture filtrate; activity change (cytotoxicity), % at 5 µM; 0.36% of 360,000 active; AID 602141, 2011;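 active = corrected activity change at or below -50% at 5 µM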
Shn3 3UTR inh: reduction of Shn3 3'UTR firefly luciferase signal, primary screen, Schnurri-3 inhibitor project, cell-based, Clone20 osteoblasts, set 2; inhibition, % at 12.5 µM; AID 588674, 2011; Clone20 osteoblast Shn3 3'UTR firefly luciferase, 24 h; 0.52% of 360,000 active;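 active = mean inhibition of at least 75% with every replicate also reaching 75%; inconclusive = mean inhibition at least 75% but some replicate below; inactive = mean inhibition below 75%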;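 note: 0% = median of neutral control wells and 100% = pilot-screen positive control compound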
CF NFkB inh: inhibitors of PAF-induced NF-kB signaling, primary screen, cell-based, GFP fluorescence, uHTS; KKLEB NF-kB-GFP reporter, GFP fluorescence overnight; inhibition, % at 5 µM; 0.86% of 360,000 active; AID 588850, 2011;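 active = at least 50% inhibition at 5 µM, scaled per plate between neutral and stimulator controls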;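 note: PAF is a Pseudomonas aeruginosa culture filtrate used as stimulus; plate controls were PAF-stimulated DMSO wells for no effect and unstimulated DMSO wells for full effect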
HIF-2a block: HIF-2a reporter inhibitors, primary screen, luminescence, 786-0 RCC cells; 786-0 RCC cells HIF-2a reporter, luciferase luminescence, overnight; inhibition, % at 18.8 µM; AID 624352, 2012; 0.72% of 360,000 active;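 active = inhibition of the luminescence signal of 40% or more relative to plate controls, in a single-dose primary screen at 18.75 µM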
Mdm2-MdmX confirm: retested Mdm2-MdmX interaction blockers, confirmation, cell-based, luminescence, single concentration, set 2; shares compounds with HIF-2a block; SaOS-2 split-luciferase Mdm2/MdmX complementation; inhibition, % at 8 µM; 99% of 740 active;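 active = mean inhibition of the luminescence signal across two replicates at or above 26 percent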
HIF-2a conf: HIF-2a reporter inhibitor retest, confirmation, luminescence, 786-0 RCC cells; HIF-2a luciferase reporter luminescence, overnight; inhibition, % at 18.8 µM; 56% of 1,800 active; AID 651580, 2012; shares compounds with HIF-2a block;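 active = mean inhibition across four replicates of at least 40 percent at the single tested concentration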
HIF-1a cs: HIF-1a luciferase reporter signal reduction – MiaPaCa-2 cells, single concentration, counter-screen for HIF-2a inhibitor project, confirmation; shares compounds with HIF-2a block; MiaPaCa-2 HIF-1a luciferase reporter, desferoxamine, overnight; inhibition, % at 18.8 µM; 72% of 1,800 active; AID 651589, 2012;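 active = mean inhibition of the reporter signal across four replicates at the single tested dose of 50% or more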
Starred values were filed as active, the others as inactive; u = inconclusive; x = no result shown. Rows were chosen to be rich in hits. Some 2.8% of all compounds tested hit in one or more screens of this group.

SMILES | Peg3 promoter | MITF TRPM1 inh | KKLEB tox | Shn3 3UTR inh | CF NFkB inh | HIF-2a block | Mdm2-MdmX confirm | others
Cc1ccc(NC(=S)NNc2ncc(C(F)(F)F)cc2Cl)cc1 | 26 | 30 | 6 | 35 | 2 | 69* | x | HIF-2a conf=82*;HIF-1a cs=41
CCCn1nc(C(=O)N(C)CC(=O)Nc2ccc(OCC)c(OCC)c2)c2ccccc2c1=O | 4 | 5 | 5 | -3 | -3 | 0 | x
C=C1CCc2c([nH]c3ccc(OCC(C)C)cc23)C1=O | 103* | 58 | -21 | 81 | 29 | 96* | x | HIF-2a conf=-6;HIF-1a cs=67*
Cc1cc(O)c2c(c1)CC1C3CCC4CC(=O)CCC4(C)C3CC(=O)C21C (stereo not drawn) | 20 | 34 | -12 | 21 | 18 | 4 | x
O=C(O)c1cccc(CSc2nnc(COc3ccccc3)o2)c1 | -5 | 3 | 0 | -29 | 6 | 73* | x | HIF-2a conf=73*;HIF-1a cs=34
COc1cc(OC)c2c(-c3cccc(-c4ccc(OC)c(F)c4)c3)cc(=O)oc2c1 | -38 | 53 | -12 | -9 | 46 | -32 | x
Cc1ccccc1S(=O)(=O)NC(=O)C1(C)CCN1C(=O)Cc1ccc(C(C)(C)C)cc1 (stereo not drawn) | 3 | x | -9 | 4 | 24 | 18 | x
Nc1ccc(C2(c3ccc(N)cc3)c3ccccc3C(=O)c3ccccc32)cc1 | 44 | 7 | 1 | -16 | 21 | 42* | x | HIF-2a conf=33;HIF-1a cs=55*
COc1ccc(NC(=O)/C(C#N)=C/c2c(C)nn(-c3ccc(F)cc3)c2Cl)cc1OC | 22 | -3 | -3 | 14 | 17 | 43* | x | HIF-2a conf=11;HIF-1a cs=54*
O=c1cc(-c2ccco2)oc2c1ccc1ccccc12 | 6 | -10 | -10 | 18 | -54 | -10 | x
CC(C)C[C@H]1COc2cccc(N3CCC[C@H]3CO)c2S(=O)(=O)N1 | x | x | x | x | x | 3 | x
O=C(Nc1cccc(NC(=O)c2ccccc2Cl)c1)c1ccc([N+](=O)[O-])o1 | 98* | 77* | -9 | 45 | 78* | 61* | x | HIF-2a conf=37;HIF-1a cs=104*
CCC(=O)N1CCN(c2ccc(NC(=O)c3ccc([N+](=O)[O-])o3)cc2)CC1 | 106* | 80* | -21 | u | 56* | 61* | x | HIF-2a conf=31;HIF-1a cs=74*
O=S(=O)(NCC(c1ccc2c(c1)OCO2)N1CCOCC1)c1ccccc1 (stereo not drawn) | 9 | 10 | 7 | 6 | 6 | 8 | x
NNC(=O)c1cccc(COc2ccccc2Br)c1 | -259 | -13 | 8 | -22 | -1 | -69 | x
O=C(N/N=C/c1ccc([N+](=O)[O-])o1)c1ccc2c(c1)OCO2 | 13 | 98* | -2 | 24 | -5 | 56* | x | HIF-2a conf=52*;HIF-1a cs=59*
O=C(/C=C/c1ccccc1Br)c1ccc2c(c1)OCO2 | -106 | -28 | -4 | 10 | -1 | -231 | x
COc1ccc(-n2c(-c3ccccc3)c[n+]3c2CCC3)cc1 | -2 | 44 | 11 | 34 | -8 | 16 | x
CCCS(=O)(=O)NC(=O)C1(C)CCCN(C(=O)c2ccc(C#N)cc2)C1 (stereo not drawn) | -7 | x | -5 | 5 | -1 | 14 | x
CN(C)/C=C/c1c([N+](=O)[O-])c2ccc(O)cc2n1-c1ccccc1 | 52* | -12 | -3 | 4 | 84* | 28 | 90*
CCOC(=O)Cc1csc(NC(=S)NC(=O)c2ccccc2C)n1 | -8 | -4 | 3 | 1 | 6 | 54* | x | HIF-2a conf=58*;HIF-1a cs=17
Cc1ccc(-c2cc(C(=O)OCC(=O)N(C)c3c(N)n(Cc4ccccc4)c(=O)[nH]c3=O)c3ccccc3n2)o1 | -51 | -27 | 2 | -44 | -42 | -52 | x
CC1CC(C)(C)Nc2ccc(OC(=O)c3ccco3)cc21 (stereo not drawn) | -16 | 35 | 5 | 51 | 12 | 45* | x | HIF-2a conf=62*;HIF-1a cs=71*
Cc1cc2c([nH]c3ccccc32)c2c1OC(C)(C)C=C2 | -390 | -86 | -14 | -104 | 16 | -281 | x
CCOC(=O)C1(C)CCN1C(=O)c1cncc(Br)c1 (stereo not drawn) | 2 | x | -2 | -21 | 3 | 7 | x
SMILES | Peg3 promoter | MITF TRPM1 inh | KKLEB tox | Shn3 3UTR inh | CF NFkB inh | HIF-2a block | Mdm2-MdmX confirm | others
CC(=O)Nc1ccc(S(=O)(=O)N(CC(=O)NCC2CCCO2)Cc2ccccc2Cl)cc1 (stereo not drawn) | 8 | x | -5 | -9 | -8 | 1 | x
Cc1c(S(=O)(=O)Nc2ccc(Oc3ccccc3)cc2)c(=O)n(C)c(=O)n1C | 20 | 12 | -8 | 15 | -8 | 19 | x
CCOC(=O)N1CCN(S(=O)(=O)c2ccc(C(=O)Nc3sc4c(c3C(=O)OC)CCN(C)C4)cc2)CC1 | 110* | 37 | -20 | 11 | -38 | 61* | x | HIF-2a conf=26;HIF-1a cs=90*
COC(=O)[C@@]1(C)[C@H]2C(=O)N(Cc3ccccc3)C(=O)[C@H]2[C@H]2CN=C(SCc3ccc(Cl)cc3)N21 | 11 | 1 | 1 | -3 | 14 | 11 | 103*
O=C(C[C@@H]1C/C=C\C[C@H](NC(=O)OCC2c3ccccc3-c3ccccc32)C(=O)OC[C@H]2CCCN2C1=O)NCCO | -1 | -7 | 1 | 4 | -5 | -13 | x
Cc1ccc(N(CC(=O)NCCc2ccccc2)C(=O)CCC(=O)Nc2cc(C)ccn2)cc1 | -2 | 0 | 11 | -3 | -22 | 8 | x
Cn1nnnc1Sc1ncnc2scc(-c3cccc4c3sc3ccccc34)c12 | 98* | 51 | -44 | 4 | 24 | 62* | x | HIF-2a conf=28;HIF-1a cs=102*
CCOc1ccc2nc(C)cc(Nc3cccc([N+](=O)[O-])c3)c2c1 | 92* | 84* | -23 | 8 | -26 | 63* | 103* | HIF-2a conf=26;HIF-1a cs=101*
COc1cc2ncc(S(=O)(=O)c3ccccc3)c(N3CCC4(CC3)OCCO4)c2cc1OC | 24 | 19 | 6 | 43 | 17 | 40* | x | HIF-2a conf=22;HIF-1a cs=98*
COc1cccc(CC(=O)OCC(=O)NC(Cc2ccccc2)C(C)=O)c1 (stereo not drawn) | 2 | 10 | -8 | -35 | 0 | 5 | x
S=C(Cc1cccnc1)N1CCOCC1 | 9 | 2 | -1 | -13 | 4 | 8 | x
CC1(C(=O)OCC(=O)Nc2nc(-c3ccc(F)c(F)c3)cs2)CC1(Cl)Cl (stereo not drawn) | -45 | -5 | -5 | 0 | -20 | -88 | x
